According to PubChem BioAssay AID504725 (Broad Institute, 2011):
Entries with a potency or affinity are not part of this list. The source made the active and inactive calls. How the calls were made is not given here.

Molecular target: KSHV LANA C-terminal domain (residues 932-1162) binding to LBS DNA (UniProt O40947)
Experiment: KSHV LANA DNA-binding disruption – biochemical, fluorescence polarization, cherry-picked samples, dose response (AID 504725)
Conditions: MBP-C-LANA / FAM-LBS DNA fluorescence polarization, percent change from plate compound-well median; series mostly up to 35 µM

outcome, inactive:
COc1ccc(NS(=O)(=O)c2ccc(C)c(C(=O)N(C)Cc3ccc(OC)cc3OC)c2)cc1, Cn1c(=O)c2c(nc(SCC(=O)NCc3ccc4c(c3)OCO4)n2Cc2ccc(Cl)cc2)n(C)c1=O, O=C(c1coc(=O)c(Br)c1)N1CCCc2ccccc21, O=C(CC1CCCC1)N1CCN(S(=O)(=O)c2ccccc2)CC1, Cc1cc(Cl)ccc1N1C(=O)CC(NNC(=O)c2cccnc2)C1=O (configuration not stated), COc1cc(OC)cc(-c2c(-c3ccsc3)c3cc(Br)ccc3n2C)c1, O=C(OCC(=O)N1N=C(c2ccc(Cl)cc2)CC1c1ccco1)c1cccnc1 (configuration not stated), CCCOc1ccc(C=Nc2ccc(OC)c(S(=O)(=O)N3CCOCC3)c2)c(O)c1, O=C(CCn1c(=S)oc2ccccc21)N1CCN(c2ccc(F)cc2)CC1, Cc1c(Cl)cccc1NS(=O)(=O)c1ccc2c(c1)C1C=CCC1C(c1ccc(C(=O)O)cc1)N2 (configuration not stated), O=C(C1CCCO1)N1CCN(c2ncccn2)CC1 (configuration not stated), COc1ccc(N(CC(=O)NCc2ccc3c(c2)OCO3)C(=O)c2csnn2)cc1, COc1ccc(NC(=O)CO/N=C2/CCCc3nonc32)c(OC)c1, COc1ccc(NC(=O)CN(C)CC(=O)Nc2ccc(N3CCOCC3)cc2)c([N+](=O)[O-])c1, Cc1ccc(S(=O)(=O)/N=C2/C=C(Sc3ncn[nH]3)C(=O)c3ccccc32)cc1, COc1ccc(C(C)=O)cc1CN(C)C, C=CCn1c(C)cc(-c2csc(NC(=O)CCc3nc4ccccc4c(=O)[nH]3)n2)c1C
